Data reported in PubChem BioAssay (EPA / NIEHS).
The source made the active and inactive calls. Rule for the calls: active = hit-call score of the fitted dose curve at least 0.9, where 1 is the maximum; inactive = score below 0.9.

What follows are compounds tested on TTR (gene 7276) (assay: CCTE_GLTED_hTTR_0.125uM: CCTE's human Transthyretin (hTTR) Inhibition Assay, with 0.125uM TTR, Great Lakes Toxicology and Ecology Division (GLTED) Lab (AID 2284431);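 note: hits lower the fluorescence signal relative to DMSO baseline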).
Outline: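 TTR 0.125uM + test chemical, 2 h; ANSA probe displacement; ex 380/em 475 fluorescence; signal loss vs DMSO control.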

| Structure (SMILES) | AC50 |
| --- | --- |
| O=S(=O)(c1ccc(O)cc1)c1ccc(O)cc1 | 19.9 µM (active) |
| CCCCc1ccc(O)cc1 | 6.48 µM (active) |
| CCC(C)(C)c1ccc(O)cc1 | 14.4 µM (active) |
| O=c1ssc(Cl)c1Cl | 0.578 µM (active) |
| CO/N=C(/C(=O)OC)c1ccccc1COc1ccccc1C | 3.22 µM (active) |
| CCCCCCCc1ccc(O)cc1 | 0.736 µM (active) |
